# Screen size: about 66,000 compounds; about 960 (1.5%) showed an effect of 50% or more. For the sample, strong results were picked, then their nearest neighbours and some compounds at random.
# Test system: Trypanosoma brucei
# Experiment: Trypanosoma brucei 72 hour study
# Assay type: functional, organism-based
# Design: scale not given: in the data most compounds retested in dose-response had high values
smiles,measurement,setting,value
Cc1c[nH]nc1C1CCCN1Cc1nccn1C.O=CO (stereo not drawn),Percent Effect,"30.3 µM, […]",-18.81%
CN1CCC(CN2CCC3(CCCN(Cc4ccoc4)C3)C2=O)CC1.O=C(O)C(F)(F)F.O=C(O)C(F)(F)F (stereo not drawn),Percent Effect,"30.3 µM, […]",-15.67%
Cn1cc(-c2ncc3c(c2C(=O)O)CCN(Cc2ccco2)C3)cn1.O=C(O)C(F)(F)F,Percent Effect,"30.3 µM, […]",-50.82%
CN(C)C1CCC2(CCN(Cc3cccnc3)CC2)c2ccccc21.O=C(O)C(F)(F)F.O=C(O)C(F)(F)F.O=C(O)C(F)(F)F (stereo not drawn),Percent Effect,"30.3 µM, […]",-21.62%
c1ccc(C2CCCN(c3ncnc4c3CCNC4)CC2)cc1 (stereo not drawn),Percent Effect,"30.3 µM, […]",41.62%
c1cc(C2CCN(c3ncnc4c3CCNCC4)CC2)ccn1,Percent Effect,"30.3 µM, […]",2.643%
c1ccc(C2CCN(c3ncnc4c3CCNC4)CC2)cc1,Percent Effect,"30.3 µM, […]",50.1%
Clc1cccc(C2CCN(c3ncnc4c3CCNC4)C2)c1 (stereo not drawn),Percent Effect,"30.3 µM, […]",68.15%
c1ccn2c(C3CCCN(c4ncnc5c4CCNC5)C3)nnc2c1 (stereo not drawn),Percent Effect,"30 µM, 30.03 µM",-44.47%
c1ccc2c(c1)CN(c1ncnc3c1CCNC3)CCO2,Percent Effect,"30.3 µM, […]",5.814%
CCCC(=O)NC1CCN(c2ccccc2S(=O)(=O)CC)CC1,Percent Effect,"30.3 µM, […]",-21.44%
CCNc1ncc2c(n1)CN(c1ccc(CC)cc1)C2=O,Percent Effect,"30.3 µM, […]",-19.29%
COc1cccc(Cc2nc3c([nH]2)CC(C)(C)CNC3=O)c1OC,Percent Effect,"30 µM, 30.03 µM",5.431%
O=C1NCCN1C1CCN(Cc2nc(-c3ccccc3)no2)CC1,Percent Effect,"30.3 µM, […]",2.472%
same,Percent Effect,"10 mM, 10 mM as filed; unlikely as a test dose",-47.27%
O=C(c1ccco1)N1C[C@H]2CN(Cc3cccc(F)c3)C(=O)[C@H]2C1,Percent Effect,"30 µM, 30.03 µM",-14.72%
O=C(NC1CC1)N1C[C@H]2CN(Cc3cccc(F)c3)C(=O)[C@H]2C1,Percent Effect,"30 µM, 30.03 µM",59.25%
O=C(CO)N1C[C@H]2CN(Cc3cccc(F)c3)C(=O)[C@H]2C1,Percent Effect,"30 µM, 30.03 µM",-7.119%
O=C(O)C(F)(F)F.O=C(O)C(F)(F)F.c1csc(CN2CCOCC3(CCN(C4CCOCC4)C3)C2)c1 (stereo not drawn),Percent Effect,"30 µM, 30.03 µM",45.09%
O=c1[nH]c2c(c(=O)n1C1CCCCC1)CCC2NCc1ccccc1 (stereo not drawn),Percent Effect,"30 µM, 30.03 µM",-25.27%
CCn1nc(C)c2ncnc(NCCCn3ccnc3)c21,Percent Effect,"30.3 µM, […]",-35.88%
Cc1ccc(Oc2ncccc2CNC(=O)C2COC(=O)N2)c(F)c1F (stereo not drawn),Percent Effect,"30 µM, 30.03 µM",17.54%
Cc1cccc(C)c1Oc1ncccc1CNC(=O)C1COC(=O)N1 (stereo not drawn),Percent Effect,"30 µM, 30.03 µM",52.62%
COc1ccccc1Oc1ncccc1CNC(=O)C1COC(=O)N1 (stereo not drawn),Percent Effect,"30 µM, 30.03 µM",-37.43%
O=C(O)C(F)(F)F.O=C(O)C(F)(F)F.O=C(O)C(F)(F)F.O=C(O)C(F)(F)F.c1ccc(CN2CCc3c(COCc4ccncc4)cncc3C2)nc1,Percent Effect,"30.3 µM, […]",-62.04%
CCN(CC)Cc1cc(=O)n2c(n1)CN(S(=O)(=O)C1CC1)CCC2.O=C(O)C(F)(F)F,Percent Effect,"30.3 µM, […]",-2.806%
COc1c(CNC2CCc3c(F)cccc32)c(C)nn1C.Cl (stereo not drawn),Percent Effect,10 µM,-43.32%
CC(C)[C@@H]1CN(Cc2ccccn2)C[C@H]1NS(=O)(=O)N(C)C,Percent Effect,"30 µM, 30.03 µM",-48.57%
CC(C)[C@@H]1CN(CCOc2ccccc2)C[C@H]1NS(=O)(=O)N(C)C,Percent Effect,"30.3 µM, […]",99.19%
CC(C)[C@@H]1CN(CCOc2ccc(Cl)cc2)C[C@H]1NS(C)(=O)=O,Percent Effect,"30.3 µM, […]",10.13%
Cc1ccc2c(c1)C(=O)NCC1(CCN(C(=O)c3ccccn3)CC1)O2,Percent Effect,"30.3 µM, […]",1.622%
CCN1C(=O)CC(c2ccccc2)C12CCN(CC1CCOCC1)CC2.O=C(O)C(F)(F)F (stereo not drawn),Percent Effect,"30.3 µM, […]",16.26%
CNc1ncc2c(n1)CN(CCc1ccccc1)C2=O,Percent Effect,"30 µM, 30.03 µM",0.2551%
COc1ccccc1OC1CCN(Cc2cnc(N(C)C)nc2)CC1,Percent Effect,"30 µM, 30.03 µM",59.89%
COc1ccccc1OC1CCN(Cc2ccc(N(C)C)nc2)CC1,Percent Effect,"30 µM, 30.03 µM",16.29%
COCc1ncc(CN2CCC(Oc3ccccc3OC)CC2)cn1,Percent Effect,"30 µM, 30.03 µM",-7.671%
C[C@@H]1C(=O)NC[C@H]2CN(Cc3ccc4c(c3)OCO4)C[C@H]21.O=C(O)C(F)(F)F,Percent Effect,"30.3 µM, […]",-39.22%
Cn1cccc1CN1CCC2(CC1)CN(c1ccccc1)C(=O)CO2.O=C(O)C(F)(F)F,Percent Effect,"30 µM, 30.03 µM",-21.68%
CCCn1cc(C(=O)N2CCOC(c3nc(-c4cccs4)no3)C2)cn1 (stereo not drawn),Percent Effect,"30.3 µM, […]",19.04%
CCCn1ccc(C(=O)N2CCOC(c3nc(-c4cccs4)no3)C2)n1 (stereo not drawn),Percent Effect,"30 µM, 30.03 µM",67.6%
CCn1ccc(C(=O)N2CCOC(c3nc(-c4cccs4)no3)C2)n1 (stereo not drawn),Percent Effect,"30.3 µM, […]",21.37%
Cc1csc(CN2CCC3(CC2)COC(COCC2CC2)C3)n1.O=C(O)C(F)(F)F (stereo not drawn),Percent Effect,"30.3 µM, […]",-1.163%
COc1nn(C)c2c1CCCN(C(=O)c1ccc3c(c1)OCO3)C2.O=C(O)C(F)(F)F,Percent Effect,"30 µM, 30.03 µM",-20.99%
CC(=O)N1CCN(c2cc(CCN)nc(C3CC3)n2)CC1.Cl,Percent Effect,"30.3 µM, […]",1.602%
COCCN1C[C@@H]2CN(Cc3ccc(F)cc3)C[C@@H]2C1=O.O=C(O)C(F)(F)F,Percent Effect,"30.3 µM, […]",-7.407%
O=C(O)C(F)(F)F.O=C1[C@H]2CN(Cc3cccs3)C[C@H]2CN1c1ccsc1,Percent Effect,"30 µM, 30.03 µM",27.72%
O=C(O)C(F)(F)F.O=C1[C@H]2CN(Cc3ccc(F)cc3)C[C@H]2CN1c1ccsc1,Percent Effect,"30 µM, 30.03 µM",14.65%
O=C(O)C(F)(F)F.O=C1[C@H]2CN(Cc3ccco3)C[C@H]2CN1c1ccsc1,Percent Effect,"30 µM, 30.03 µM",73.83%
CCOCCCn1c(NC(=O)c2cnc(C)cn2)nc2ccccc21,Percent Effect,10 µM,-41.49%
CCOCCCn1c(NC(=O)c2ccc(C)nc2)nc2ccccc21,Percent Effect,"30 µM, 30.03 µM",8.402%
CCOCCCn1c(NC(=O)c2cnn(C)c2)nc2ccccc21,Percent Effect,"30 µM, 30.03 µM",64.95%
CCOCCCn1c(NC(=O)c2ccnc(C)n2)nc2ccccc21,Percent Effect,10 µM,-13.79%
CCOCCCn1c(NC(=O)c2cc(C)on2)nc2ccccc21,Percent Effect,10 µM,-33.65%
CCOCCCn1c(NC(=O)c2cnc(C)s2)nc2ccccc21,Percent Effect,10 µM,-28.52%
CCOCCCn1c(NC(=O)c2scnc2C)nc2ccccc21,Percent Effect,"30 µM, 30.03 µM",105.1%
CCCn1c(NC(=O)CNC(=O)OCC)nc2ccccc21,Percent Effect,"30 µM, 30.03 µM",-18.3%
CCN(CC)CCn1c(NC(=O)c2scnc2C)nc2ccccc21,Percent Effect,10 µM,84.6%
Cc1noc(C)c1CN1CCOCC12CCN(c1ncccn1)CC2.O=C(O)C(F)(F)F,Percent Effect,"30.3 µM, […]",-79.15%
O=C(O)C(F)(F)F.O=C1CCC2(CCCN(CCc3ccccc3)C2)N1Cc1cccnc1 (stereo not drawn),Percent Effect,"30.3 µM, […]",-16.68%
CN(C)C(=O)[C@H]1C[C@@H]2CN(S(=O)(=O)Cc3ccccc3)C[C@H]1O2,Percent Effect,"30 µM, 30.03 µM",24.58%
COc1ccc(CN2CCO[C@H]3[C@H](OCc4ccncc4)CC[C@@H]32)cc1.O=C(O)C(F)(F)F.O=C(O)C(F)(F)F,Percent Effect,"30.3 µM, […]",-84.86%
Cc1nc(CN2CCCC2c2noc(C(C)C)n2)oc1C (stereo not drawn),Percent Effect,"30.3 µM, […]",12.42%
same,Percent Effect,"10 mM, 10 mM as filed; unlikely as a test dose",-15.34%
Cc1ccc(N(Cc2ccco2)C(=O)CC2=NN(C)C(=O)C2)cc1,Percent Effect,"30 µM, 30.03 µM",-11.27%
COCC1N(C(=O)c2ccc3c(c2)OCCCO3)[C@H]2CC[C@]1(O)CC2 (stereo partly drawn),Percent Effect,"30.3 µM, […]",-35.32%
O=C(NCc1ccc(-c2ccn[nH]2)cc1)N1CCC(N2CCCC2)C1 (stereo not drawn),Percent Effect,"30 µM, 30.03 µM",50.84%
CNC(=O)C1CCN(C(=O)NCc2ccc(-c3ccn[nH]3)cc2)CC1,Percent Effect,"30.3 µM, […]",-16.44%
NC(=O)C1CCN(C(=O)NCc2ccc(-c3ccn[nH]3)cc2)CC1,Percent Effect,"30.3 µM, […]",-25.22%
CN(C)C(=O)CC1CC2(CCN(Cc3ccoc3)CC2)c2ccccc21.O=C(O)C(F)(F)F (stereo not drawn),Percent Effect,"30 µM, 30.03 µM",-22.74%
Cc1ccc(C(C)NCc2cn(CCC(N)=O)c3ccccc23)cc1C (stereo not drawn),Percent Effect,"30.3 µM, […]",96.45%
CC(C)n1cnnc1CCNCc1cn(CCC(N)=O)c2ccccc12,Percent Effect,"30.3 µM, […]",-18.24%
CC(NCc1cn(CCC(N)=O)c2ccccc12)c1nncn1C (stereo not drawn),Percent Effect,"30.3 µM, […]",-49.32%
CC(CN1CCC2(CC1)N=C(c1cccnc1)NC2=O)c1ccccc1 (stereo not drawn),Percent Effect,"30 µM, 30.03 µM",6.734%
COCC1CC2(CCN(C(=O)c3occc3C)CC2)CN1C(C)C.O=C(O)C(F)(F)F (stereo not drawn),Percent Effect,"30.3 µM, […]",-8.924%
CCCc1noc(CN2CCCC2c2noc(C3CC3)n2)n1 (stereo not drawn),Percent Effect,"30.3 µM, […]",-16.45%
CCCc1noc(CCC(=O)N2CCCC2c2ccsc2)n1 (stereo not drawn),Percent Effect,"30 µM, 30.03 µM",-44.02%
CCCc1noc(CN2CCCC2c2ccsc2)n1 (stereo not drawn),Percent Effect,"30 µM, 30.03 µM",55.39%
CS(=O)(=O)NCc1cnc2n1CCN(Cc1cccs1)CC2.O=C(O)C(F)(F)F,Percent Effect,"30 µM, 30.03 µM",-2.909%
N[C@H]1CN(C(=O)CCCc2ccc(F)cc2)C[C@@H]1C1CC1,Percent Effect,"30 µM, 30.03 µM",79.67%
O=C(O)[C@@H]1CN(C(=O)CCCc2ccc(F)cc2)C[C@H]1C1CC1,Percent Effect,"30 µM, 30.03 µM",-8.475%
CN(C)[C@H]1CN(C(=O)CCCc2ccc(F)cc2)C[C@@H]1C1CC1,Percent Effect,"30 µM, 30.03 µM",21.51%
O=C(NCc1cccs1)[C@@H]1CC[C@@H]2[C@@H](CCN2c2ncccn2)O1.O=C(O)C(F)(F)F,Percent Effect,"30 µM, 30.03 µM",-28.93%
COc1ccc(C(CN2CCN(C)CC2)Nc2ncccn2)cc1 (stereo not drawn),Percent Effect,"30 µM, 30.03 µM",-24.12%
CCC(Nc1ncccn1)c1cccnc1 (stereo not drawn),Percent Effect,"30 µM, 30.03 µM",-16.09%
CCC(Nc1ncccn1)c1ccc(OC)cc1 (stereo not drawn),Percent Effect,"30 µM, 30.03 µM",62.75%
CCC(C)Oc1ccc(CNCCNS(C)(=O)=O)cc1Cl (stereo not drawn),Percent Effect,"30 µM, 30.03 µM",0.13%
O=C(O)C(F)(F)F.O=C(O)C(F)(F)F.O=C1CC(c2ccncc2)C2(CCN(CCc3ccccc3)CC2)N1 (stereo not drawn),Percent Effect,"30 µM, 30.03 µM",36.79%
CS(=O)(=O)N1CCC2(CC1)CC(NCC1CC1)c1ccccc12.O=C(O)C(F)(F)F (stereo not drawn),Percent Effect,"30.3 µM, […]",3.499%
CN1CC2(CCCN(Cc3ccc(Oc4ccccc4)cc3)C2)OC1=O (stereo not drawn),Percent Effect,"30 µM, 30.03 µM",-7.898%
CN(Cc1cc(Br)cn1C)C(=O)Cc1cccnc1,Percent Effect,"30 µM, 30.03 µM",102.7%
CN(Cc1cc(Br)cn1C)C(=O)c1cccnc1,Percent Effect,"30 µM, 30.03 µM",-39.03%
CN(Cc1cc(Br)cn1C)C(=O)Cc1cccc(O)c1,Percent Effect,"30 µM, 30.03 µM",-57.62%
COc1ccc(CN2CC[C@H]3[C@H]2CC(=O)N3Cc2cccc(C)n2)cc1.O=C(O)C(F)(F)F.O=C(O)C(F)(F)F,Percent Effect,"30.3 µM, […]",-40.33%
